Bioassay records as filed in PubChem.
BLM inh = qHTS Assay for Inhibitors of Bloom's syndrome helicase (BLM). RecQ-like DNA helicase BLM (Homo sapiens), P54132. recombinant BLM DNA unwinding, fluorescence dequenching. Potency, µM (top dose mostly 56.1 µM), for the others: at the top dose activity change, negative = inhibition, usual class: inhibitors. actives 0.2% (n = 350,000). AID 2528, 2010;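 also: plate controls were vehicle for no effect and no enzyme for full effect; nearly all actives have a fitted effect of over 35% in size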
WRN inhibitor = qHTS for Inhibitors of WRN Helicase; Bifunctional 3'-5' exonuclease/ATP-dependent helicase WRN (Homo sapiens), Q14191; WRN helicase unwinding, fluorescent forked duplex, kinetic; Potency, µM (top dose mostly 114 µM), inactives show at the highest dose activity change, negative = inhibition, most hits filed as inhibitors; actives 0.46% (n = 360,000); AID 651768, 2012; also: nearly all actives have a fitted effect of over 55% in size
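Kinetic fluorescence helicase assay: unwinding of a quenched forked DNA duplex (100 nM final) with 2 mM ATP final raises red fluorescence (525/598 nm). Compounds sat 15 min at room temperature with 20 nM WRN beforehand.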
L3MBTL1 block = qHTS Assay for the Inhibitors of L3MBTL1; Lethal(3)malignant brain tumor-like protein 1 (Homo sapiens), Q9Y468; AlphaScreen L3MBTL1–H3K9me1 peptide binding; Potency, µM (doses to about 57.1 µM), for inactives: at the top dose activity, negative = inhibition, hits mostly inhibitors; actives 0.66% (n = 230,000); AID 485360, 2010; also: nearly all actives have a fitted effect of over 60% in size
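AlphaScreen proximity signal between nickel-chelate acceptor and streptavidin donor beads (final 10 ug/mL) reports binding of 50 nM L3MBTL1 to 75 nM biotin-H3 K9me1 peptide; complex incubated with compounds 30 min at room temperature; cefsulodin titration as control.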
APEX1 inh = qHTS Assay for Inhibitors of the Human Apurinic/apyrimidinic Endonuclease 1 (APE1) | actives 0.35% (n = 350,000) | Potency, µM (highest dose often 65.8 µM), for the others: at the top dose activity change, negative = inhibition, usual class: inhibitors | recombinant APE1, TAMRA/BHQ-2 abasic DNA cleavage fluorescence | AID 2517, 2012;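 also: plate controls were vehicle for no effect and reference inhibitor for full effect; nearly all actives have a fitted effect of over 55% in size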
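Substrate: short duplex with […] THF abasic site, 5'-TAMRA and 3'-BHQ-2, 50 nM final. APE1 at 0.75 nM, preincubated 15 min RT with compound. Fluorescence increase from first to third read measured activity.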
RECQ1 inh-1 = qHTS Assay for Inhibitors of RecQ-Like Dna Helicase 1 (RECQ1). ATP-dependent DNA helicase Q1 (Homo sapiens), P46063. RECQ1 DNA unwinding, red fluorescence kinetic read. Potency, µM (doses to about 57.3 µM), inactives show at the highest dose activity, negative = inhibition, actives largely listed as inhibitors. actives 0.54% (n = 240,000);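 also: plate controls were vehicle for no effect and no enzyme for full effect; nearly all actives have a fitted effect of over 30% in size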
Target sequence (P46063 whole entry, looked up): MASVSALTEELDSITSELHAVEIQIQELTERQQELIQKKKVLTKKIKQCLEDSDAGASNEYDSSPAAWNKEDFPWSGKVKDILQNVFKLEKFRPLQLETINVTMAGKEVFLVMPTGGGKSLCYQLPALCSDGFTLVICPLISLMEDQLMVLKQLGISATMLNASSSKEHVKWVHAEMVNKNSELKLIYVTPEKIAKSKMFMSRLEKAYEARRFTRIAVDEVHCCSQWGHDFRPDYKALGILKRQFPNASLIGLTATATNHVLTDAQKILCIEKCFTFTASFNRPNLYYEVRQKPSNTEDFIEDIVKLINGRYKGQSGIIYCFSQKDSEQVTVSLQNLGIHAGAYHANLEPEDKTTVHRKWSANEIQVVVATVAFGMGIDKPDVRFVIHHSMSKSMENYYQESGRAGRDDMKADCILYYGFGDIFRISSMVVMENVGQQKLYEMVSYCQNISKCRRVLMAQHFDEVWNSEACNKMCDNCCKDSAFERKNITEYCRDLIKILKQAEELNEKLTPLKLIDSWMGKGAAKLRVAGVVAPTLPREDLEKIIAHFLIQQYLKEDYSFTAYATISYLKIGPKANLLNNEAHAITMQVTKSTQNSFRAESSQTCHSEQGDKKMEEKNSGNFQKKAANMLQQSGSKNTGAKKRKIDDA
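50 nM RECQ1T1 preincubated 15 min with compound in Tris pH 8.0 buffer with MgCl2, DTT, Tween-20 and 2.5 ug/ml poly(dI-dC); started with 200 nM TAMRA/BHQ-2 forked duplex and 2 mM ATP. Unwinding read as fluorescence (525/598 nm), two reads 2 h apart.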
RECQ1 conf = Confirmation qHTS Assay for Inhibitors of RecQ-Like Dna Helicase 1 (RECQ1) | shares compounds with RECQ1 inh-1 | RECQ1 helicase DNA unwinding, fluorescence | Potency, µM (titrated, usually from 229 µM), for inactives: at the highest dose activity change, negative = inhibition, most hits filed as inhibitors | actives 28% (n = 610) | AID 2708, 2010; also: nearly all actives have a fitted effect of over 45% in size
RECQ1 ADP FP = Counterscreen for RECQ1 Inhibitors: ADP Fluorescence Polarization Displacement Assay | AID 2711, 2010 | actives 27% (n = 530) | Potency, µM (series often up to 228 µM), for the others: top-dose activity change, negative = inhibition, usual class: inhibitors | ADP fluorescence polarization displacement counterscreen | shares compounds with RECQ1 inh-1; also: nearly all actives have a fitted effect of over 45% in size
RECQ1 inh-2 = Confirmation qHTS Assay for Inhibitors of RecQ-Like Dna Helicase 1 (RECQ1) - Round 2 Cherry Picks | shares compounds with RECQ1 inh-1 | recombinant RECQ1 DNA unwinding, red fluorescence | Potency, µM (titrated, usually from 119 µM), inactives show top-dose activity, negative = inhibition, hits mostly inhibitors | actives 15% (n = 1,100) | AID 504841, 2011; also: nearly all actives have a fitted effect of over 50% in size
The depositor's hits bear a star; u = inconclusive; x = no result given; ! = not active in a repeat; [ ] = remark or other dose. This is a sample that favours compounds with a hit; in the whole collection about 0.92% have one here. Calls follow the shape of the dose curve; as a rule, active = well fitted curve in the direction sought with a large enough effect; inconclusive = small, poorly fitted or top-dose-only effect, or another doubt; inactive = no such curve, though single readings can be large; an effect the other way counts as inactive or inconclusive. Unless noted, % is scaled to controls: 0 for no effect and ±100 for the full control effect; potency is read from the fitted curve at half-maximal effect.

SMILES	BLM inh	WRN inhibitor	L3MBTL1 block	APEX1 inh	RECQ1 inh-1	RECQ1 inh-2	others
CC(C)(C)OC(=O)C(Br)CCBr (stereo not drawn)	-2.8%	x	x	-1.4%	-1.2%	x
CCCCn1c(N)c(C(=O)NCCN2CCOCC2)c2nc3ccccc3nc21	-0.5%	-33.3%	15.3%	-9.3%	-20.8%	x
Nc1c(C(=O)NCCN2CCOCC2)c2nc3ccccc3nc2n1Cc1ccccc1	-7.5%	5.8%	32.9%	-10.9%	-11.5%	x
O=C(N/N=C/c1c(O)n(Cc2ccco2)c(=O)[nH]c1=O)c1ccccc1O	-8.9%	u	x	u	u	x
CC(C)n1c(=O)c(C=Nc2ccc(S(N)(=O)=O)cc2)c(O)n(Cc2ccco2)c1=O	-3.6%	-2.0%[11.6 µM]	-10.4%	u	u	-13.3%
CCC(C)NC(=O)c1c(N)n(CCCOC)c2nc3ccccc3nc12 (stereo not drawn)	u	2.0%	-18.1%	-9.9%	u	-11.2%
Cc1c(C(c2ccc(O)cc2)c2c(O)c3ccccc3oc2=O)c(=O)n(-c2ccccc2)n1C (stereo not drawn)	2.7%	-6.2%	2.1%	15.2%	-1.6%	x
O=c1oc2ccccc2c(O)c1C(c1ccccn1)c1c(O)c2ccccc2oc1=O	-14.8%	-11.0%	5.1%	u	7.94µM*	u
OC(c1ccc(Cl)cc1)(c1ccc(Cl)cc1)C(Cl)(Cl)Cl	x	x	x	-0.6%	-9.2%	x
CCC(C)NC(=O)c1c(N)n(CC2CCCO2)c2nc3ccccc3nc12 (stereo not drawn)	u	1.0%	32.2%	-3.2%	u	-27.6%
CC[C@H]1[C@@H]2C[C@H]3[C@@H]4N(C)c5ccccc5[C@]45C[C@@H](C2[C@H]5O)N3[C@@H]1O (stereo partly drawn)	x	x	x	1.5%[21 µM]	x	x
CCC(C)NC(=O)c1c(N)n(Cc2ccc3c(c2)OCO3)c2nc3ccccc3nc12 (stereo not drawn)	u	-5.9%	20.7%	-9.9%	u	-4.9%
N#CCBr	x	x	x	-2.9%	-14.1%	x
CCCCC(=O)N/N=C/c1c(O)n(Cc2ccco2)c(=O)[nH]c1=O	3.5%	-26.5%	u	-11.4%	31.6µM*	-13.3%
CCN(N=O)C(N)=O	x	x	x	-1.1%	-6.9%	x
CC(C)CCNC(=O)c1c(N)n(CC2CCCO2)c2nc3ccccc3nc12 (stereo not drawn)	u	-12.7%	x	u	u	-20.2%
O=[N+]([O-])c1ccc(NCc2ccc(Cl)cc2)c2ccncc12	-14.4%	20.7%	x	52.9%	x	x
O=[N+]([O-])c1ccc(NCc2ccccc2)c2nonc12	-8.1%	-0.7%	3.2%	-3.1%	11.2µM*	44.7µM*	RECQ1 conf=20µM*;RECQ1 ADP FP=2.24µM*
CC(O)C(C)OC(=O)[C@@H]1C[C@@H]2c3cccc4c3c(cn4C(C)C)C[C@H]2N(C)C1 (stereo partly drawn)	x	x	x	2.6%	35.5µM*!	56.2µM*
Cc1cccc(N)c1C	x	x	x	2.8%	-2.2%	x
